# Source: PubChem BioAssay AID1259343 (VanderVen Lab, College of Veterinary Medicine, Cornell …, 2017)
# About 2,900 (47%) of roughly 6,200 compounds were called active. No stated cut-off is given here; in the data, active means inhibition above about 50%; inactive means the rest. So high a share suggests a set chosen from earlier hits. The list shows a part of the results.
# Assay: Mycobacterium tuberculosis growth inhibition, primary screen (AID 1259343)
# Details: inhibition: at 10 µM, active compounds read high; outcome: 10 uM
row,SMILES,inhibition
1,CCCOc1ccc(Cn2c(=O)oc3ccc(C)cc32)cc1,67.2% (active)
2,Cc1cc(C)cc(-c2nn(CN3CCOCC3(C)C)c(=S)o2)c1,-38.7% (inactive)
3,O=C(CC1C=CCC1)Nc1nc2c(Cl)c(Cl)ccc2s1 (stereo not drawn),48.5% (inactive)
4,O=C(C=Cc1ccco1)NC1CCCC1,25.8% (inactive)
5,Cc1nnsc1C(=O)N1CCCC(C(=O)Nc2cccc(-c3ccc(F)cc3)c2)C1 (stereo not drawn),17.2% (inactive)
6,C(=NNc1ccc2ccccc2n1)c1cccs1,39.2% (inactive)
7,COc1ccc(C(=O)c2ccc(O)cc2)c(O)c1O,55.4% (active)
8,CCc1c(C)nc(-n2nc(C)cc2NC(=O)c2cc(OC)cc(OC)c2)[nH]c1=O,101% (active)
9,COCCNCc1c(-c2ccccc2)noc1N(C)C1CCCCC1,82.5% (active)
10,O=[N+]([O-])C1=C(Nc2ccc(-c3ccccc3)cc2)CS(=O)(=O)C1,95.9% (active)
11,O=S(=O)(NCc1ncc(-c2ccccc2)o1)N1CCCCCC1,58.4% (active)
12,COc1ccc(-c2nnn(CC(=O)Nc3ccc(C)c(F)c3)n2)cc1OC,86.6% (active)
13,Cc1nc2c(-c3ccccc3)c[nH]n2c(=O)c1C,23.2% (inactive)
14,O=C(c1cnn2ccccc12)N1CCCC(CCc2cccc(C(F)(F)F)c2)C1 (stereo not drawn),93.1% (active)
15,COCC(=O)Nc1nc2ccccc2n1C1CCCCC1,14.7% (inactive)
16,COC(=O)C[C@H]1C2(C)CC34OC5(C)O[C@@]6([C@H](OC)C(OC(=O)C(C)C)[C@]7(C)C(/C(=C(/OC)C(C)C)C(=O)O[C@H]7c7ccoc7)[C@@]6(O5)[C@H](OC)[C@@]3(OC)C2OC(C)=O)[C@]14C (stereo partly drawn),37.5% (inactive)
17,COc1cncc(-c2ccc(NC(C)=O)cc2)c1,85% (active)
18,O=c1c(Oc2ccccc2F)coc2cc(O)ccc12,11.6% (inactive)
19,Cc1cc(NC(=O)c2cccc(C(F)(F)F)c2)n(-c2nc(C)c(C)c(=O)[nH]2)n1,33.9% (inactive)
20,O=C(O)c1oc2ccc(Cl)cc2c1-n1cccc1,90.5% (active)
21,Cc1cc(C(=O)NCCc2ccccc2)n2nc(-c3ccccc3)cc2n1,81.8% (active)

row,SMILES,inhibition
1,FC(F)(F)c1ccc(Nc2cnn(Cc3ccccc3)c2)nc1,58.1% (active)
2,CNC(=O)c1ccc(-c2cccc(-n3cccn3)c2)s1,91.2% (active)
3,CC(NC(=O)C1=NNC(=O)CC1)C12CC3CC(CC(C3)C1)C2 (stereo not drawn),68% (active)
4,O=C1N=C2OC=C(C(=O)Nc3ccc(-n4cccc4)cc3)N2CCN1,89.4% (active)
5,COc1cccc(CC(=O)N2CCOC(COc3ccc(Cl)c(C)c3)C2)c1 (stereo not drawn),4.53% (inactive)
6,O=C(Nc1ccn(-c2ccccc2)n1)C1CCCC1,21.5% (inactive)
7,Cc1ccc(N=Nc2cn[nH]c2C)cc1,-8.23% (inactive)
8,CC(=O)N1CCC(NC(=O)c2ccc(Oc3ccccc3)cc2)CC1,16.9% (inactive)
9,O=C(NCCc1ccc(C(F)(F)F)cc1)C1=COCCO1,28.4% (inactive)
10,O=C1C=CC(=O)N1c1cc(Cl)c(Cl)cc1Cl,11.4% (inactive)
11,C=CCNc1nnc(Sc2ncccc2[N+](=O)[O-])s1,98.3% (active)
12,Cc1ccc(OCCN(C)Cc2nc(COc3ccccc3)no2)cc1,80% (active)
13,COC(=O)c1sc2c(c1N)CCC(C(C)(C)C)C2 (stereo not drawn),29.1% (inactive)
14,Cc1ccc(Sc2cncc3sc(C(N)=O)cc23)cc1,68% (active)
15,CN(C)C(=O)c1ccc(-c2cnc3c(c2)CCN3CCCc2ccccc2)cc1,33.1% (inactive)
16,O=[N+]([O-])c1ccc(C=NC2=NN(c3cccc(C(F)(F)F)c3)CC2)o1,87.8% (active)
17,O=C(COc1ccc2ccccc2c1)N1CCC(Nc2ccccc2)CC1,3.84% (inactive)
18,O=S(=O)(Nc1ccc(Br)cc1F)c1cccs1,31.8% (inactive)
19,CC1=NOC(Cc2ccccc2)C(=O)N1Cc1ccc(C)cc1 (stereo not drawn),30.2% (inactive)
20,O=C(COC1CCCCC1)Nc1ccc(-c2nccs2)cc1,-7.41% (inactive)
21,CN(CC1=CC[C@H]2C[C@@H]1C2(C)C)Cc1nnc(-c2ccccc2)o1,39% (inactive)

row,SMILES,inhibition
1,COC(=O)CCc1nnc(NS(=O)(=O)c2ccc(C)c(C)c2)s1,48.8% (inactive)
2,CCOC(=O)CCc1c(C)c2ccc(OCc3ccc(C(=O)OC)cc3)c(C)c2oc1=O,36.8% (inactive)
3,Fc1ccccc1CSc1ncnc2c1nnn2Cc1ccccc1,10.4% (inactive)
4,CC(=NOCc1cccc(CON=C(C)c2ccccc2)c1)c1ccccc1,86.9% (active)
5,Nc1nc2c3ccccc3nc(-c3ccccc3)n2n1,83.3% (active)
6,CCCc1oc2cc(O)ccc2c(=O)c1Oc1ccccc1,80.2% (active)
7,Cc1ccccc1C1CC(N(C(=O)c2ccc(Br)cc2)C2CC2)C1 (stereo not drawn),82.4% (active)
8,O=S(=O)(Nc1cc(F)ccc1F)c1ccc(Cl)cc1F,64.4% (active)
9,Cc1ccc(C(=O)Nc2cc(C)nn2-c2nc(C)cc(=O)[nH]2)cc1,101% (active)
10,CNC(=O)COc1ccc(-c2c(C)cccc2C)cc1,26.1% (inactive)
11,N#Cc1ncn(Cc2nc3scc(-c4ccc(Br)cc4)c3c(=O)[nH]2)n1,50.4% (active)
12,O=C(NCC(=O)N1CCCCC1)c1sc2ccccc2c1Cl,70.3% (active)
13,COCCCNc1ncnc2c1c(-c1ccccc1)cn2-c1ccc(OC)cc1,91.3% (active)
14,COc1ccc(C(N)c2csc(Nc3cc(Oc4ccccc4)ncn3)n2)cc1 (stereo not drawn),58.8% (active)
15,COc1ccccc1N1CCC(CNc2cncc(Cl)n2)C1 (stereo not drawn),85% (active)
16,OC(c1cc(C(F)(F)F)nc2c(C(F)(F)F)cccc12)C1CCCCN1 (stereo not drawn),78.8% (active)
17,CN(C)CC/C=C1\c2ccccc2Sc2ccc(Cl)cc21,90.1% (active)
18,Cc1ccc(Cl)cc1NCc1cnc(Cl)s1,26.4% (inactive)
19,O=C(COc1cccc(F)c1)N1CCC(c2ccc(O)cc2)CC1,39.3% (inactive)
20,Cc1nc2cc(NC(=O)CN(C)S(=O)(=O)c3ccc(F)cc3)ccc2o1,23.8% (inactive)
21,Cc1ccc(-c2cnc(C(O)c3cc(C)cc(C)c3)[nH]2)cc1 (stereo not drawn),61.7% (active)
